# VHR inh abs: VHR1 phosphatase inhibitors, primary screen, biochemical, absorbance, uHTS; Dual specificity protein phosphatase 3 (Homo sapiens), P51452; recombinant VHR phosphatase, pNPP absorbance; inhibition, % at 13.3 µM; 290,000 tested, 0.52% active; AID 1654, 2009; in the data active = inhibition above about 50%
# RecA intein inh: Mtb RecA intein splicing inhibitors, primary screen, biochemical, fluorescence, HTS; Protein RecA (Mycobacterium tuberculosis (strain ATCC 25618 / H37Rv)), P9WHJ3; cell-free RecA intein splicing; inhibition, % (test concentration not listed); 290,000 tested, 0.75% active; in the data active = inhibition above about 30%;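 note: 0% = vehicle wells and 100% = reference inhibitor control wells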
# Target sequence (P9WHJ3 whole entry, looked up): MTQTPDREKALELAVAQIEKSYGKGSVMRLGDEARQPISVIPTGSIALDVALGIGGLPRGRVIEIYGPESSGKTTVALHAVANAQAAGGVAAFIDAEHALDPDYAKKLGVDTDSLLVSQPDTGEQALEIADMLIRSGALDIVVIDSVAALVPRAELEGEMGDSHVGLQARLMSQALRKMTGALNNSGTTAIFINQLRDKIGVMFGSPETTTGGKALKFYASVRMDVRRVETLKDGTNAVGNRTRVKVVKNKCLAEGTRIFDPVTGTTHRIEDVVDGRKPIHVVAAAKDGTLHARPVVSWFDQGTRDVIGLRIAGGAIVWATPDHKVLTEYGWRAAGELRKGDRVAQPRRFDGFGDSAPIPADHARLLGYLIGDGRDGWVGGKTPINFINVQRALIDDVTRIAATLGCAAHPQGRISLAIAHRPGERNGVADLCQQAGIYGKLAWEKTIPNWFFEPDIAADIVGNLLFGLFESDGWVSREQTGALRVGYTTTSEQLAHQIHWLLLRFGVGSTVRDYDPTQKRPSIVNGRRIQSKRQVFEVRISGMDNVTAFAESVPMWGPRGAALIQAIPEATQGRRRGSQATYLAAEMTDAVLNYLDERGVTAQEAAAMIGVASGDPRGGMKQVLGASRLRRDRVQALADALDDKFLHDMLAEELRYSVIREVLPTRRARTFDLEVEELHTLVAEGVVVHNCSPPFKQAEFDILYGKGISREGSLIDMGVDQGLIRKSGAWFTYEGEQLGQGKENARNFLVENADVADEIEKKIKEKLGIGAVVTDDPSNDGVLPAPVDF
# CCHFV vOTU inh: CCHFV vOTU protease inhibitors, primary screen, biochemical, Pep-AMC substrate, fluorescence; Crimean-Congo hemorrhagic fever virus L polyprotein viral ovarian tumor (vOTU) protease …; inhibition, % at 11.5 µM; 370,000 tested, 0.55% active; in the data active = inhibition above about 30%; note: 0% = vehicle wells with enzyme and 100% = no enzyme wells
# SSB-PriA inh: inhibitors of Klebsiella pneumoniae PriA binding to SSB C-terminal tail, primary screen, biochemical, AlphaScreen. PriA–SSB C-terminal tail interaction (Klebsiella pneumoniae). AlphaScreen SSBct-PriA binding, biotinylated peptide. inhibition, % at 33 µM. 430,000 tested, 0.6% active; in the data active = inhibition mostly above about 37%, no sharp cut-off; inactive = mostly below about 20%;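 note: plate controls were negative control peptide for no effect and reference peptide for full effect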
# 3CLpro inhibitor: SARS-CoV 3CLpro protease inhibitors, primary screen, biochemical, quenched FRET; AID 1706, 2009; Replicase polyprotein 1ab (Severe acute respiratory syndrome coronavirus), P0C6X7; inhibition, % at 6 µM; recombinant SARS-CoV 3CLpro, quenched FRET peptide cleavage; 290,000 tested, 0.14% active; in the data active = inhibition above about 12%
# * = called active by the depositor; x = not tested or not shown; ! = not confirmed by another sample. Rows were chosen to be rich in hits. Some 1.7% of all compounds tested hit in one or more screens of this group.
SMILES,VHR inh abs,RecA intein inh,CCHFV vOTU inh,SSB-PriA inh,3CLpro inhibitor
CCCCOc1ccc(C(=O)N2CCC(c3nc4ccccc4[nH]3)CC2)cc1,x,x,x,91*,x
CCOc1ccc2c(c1)C(C)=CC(C)(C)N2C(=O)Nc1ccccc1,12,0,x,44*,-2
COc1ccccc1N1CCN(Cc2cc(=O)c(OCc3ccccc3F)co2)CC1,x,x,x,11,x
O=C(c1csc2nc(-c3ccc(F)cc3)cn12)N1CCN(c2ccccc2F)CC1,x,x,x,3,x
N#Cc1nc(COc2ccccc2)oc1N1CCCC1,21,-1,8,14,5
Cc1ccnc2c1ccc1c(C)ccnc12,x,x,x,98*,x
Cc1cc(C)cc(NC(=O)Cc2cc(=O)[nH]c(SCc3ccccc3)n2)c1,x,x,x,-9,x
CC(=O)c1c(C)oc2c1C(=O)c1ccccc1C2=O,13,2,11,-4,-1
NC(=O)N/N=C1/CCCC1c1ccccn1 (centres undefined),x,x,x,67*,x
COc1ccc(OC)c(/C=N/NC(=O)CSc2cc(C)nc3c(OC)cccc23)c1,53*,12,-50,x,3
CCOC(=O)c1sc(NC(=O)c2cc(C)nn2CC)cc1C,x,x,x,-4,x
COc1ccc(C(=O)Nc2cc(C)nn2-c2nc3c(cnn3-c3ccc(F)cc3)c(=O)[nH]2)cc1OC,x,x,x,53*,x
COc1ccc(Cl)cc1NC(=O)CN(C)CC(=O)Nc1ccc(S(N)(=O)=O)cc1,53*,x,5,-1,-3
CCCCNS(=O)(=O)c1ccc2nc(SCC(=O)c3ccc(C#N)cc3)[nH]c2c1,57*,8,15,-32,2
CCN(CC)S(=O)(=O)c1ccc(C(=O)Nc2nnc(C3COc4ccccc4O3)o2)cc1 (centres undefined),x,x,x,-15,x
Cc1cc2ncc(NC(=O)CSCc3ccccc3)cn2n1,x,x,x,-14,x
CC1=NN(C(=Nc2nnc(C)s2)Nc2ccc(C)cc2)[C@H](c2ccc(C)cc2)S1,x,x,x,-2,x
CCCN1CCCc2cc(CN)ccc21,44,7,100*,32,-4
c1cnc2c(c1)ccc1cccnc12,2,2,2,102*,0
Nc1ccc2nc(CCCCCCCCc3nc4ccc(N)cc4[nH]3)[nH]c2c1,37,5,7,49*,2
O=C(Nc1nc(-c2ccccn2)cs1)c1ccc(C(F)(F)F)cc1,x,x,x,31,x
COC(=O)c1sccc1NC(=O)Nc1cccc(C(C)=O)c1,26,0,5,0,6
Cn1c(NNC(=O)C(C)(C)Oc2ccc(Cl)cc2)cc(=O)n(C)c1=O,x,x,x,-2,x
CCCC(=O)NC(c1cccs1)c1cc([N+](=O)[O-])c2cccnc2c1O (centres undefined),28,7,22,29,-2
Cc1cnnn1-c1ccc(C(=O)CCl)cc1,35,52*,-1,6,-5
SMILES,VHR inh abs,RecA intein inh,CCHFV vOTU inh,SSB-PriA inh,3CLpro inhibitor
CCSc1ccccc1C(=O)NCCn1nc(C(F)(F)F)n(C)c1=O,x,x,x,-10,x
CCCN1CCN(C(=O)c2oc3c(Cl)cccc3c2C)CC1,56*,x,3,2,-5
Cc1nn(-c2ccccc2)c2nc(=O)n(-c3ccccc3)cc12,56*,0,0,-10,-2
C[C@](O)(CNC(=O)CN1C(=O)CCC1=O)c1cc2ccccc2o1,x,x,x,-24,x
Nc1nc(-c2ccccn2)nc2ccc(Cl)cc12,x,x,x,116*,x
Cc1[nH]c(C)c(S(=O)(=O)N2CCCCC2C)c1C(=O)N1CCCC1 (centres undefined),56*,-10,6,-3,-2
CN(C1=C(N2CCOCC2)C(=O)c2ccccc2C1=O)c1ccccc1,1,11,1,92,4
CC(C)c1cccc2sc(NC(=O)c3ccn(C)n3)nc12,x,x,x,-25,x
N#Cc1nc(COc2ccc(Cl)cc2Cl)oc1N1CCN(c2ccccc2)CC1,20,5,0,13,5
O=C(Nc1nc(-c2ccccn2)cs1)c1ccc(F)cc1,x,x,x,107*,x
CCOc1ccccc1N1C(=O)NC(=O)/C(=C/c2ccc3c4c(cccc24)CC3)C1=O,22,2,-30,-2,2
O=C(Nc1ccc2nc(-c3ccco3)c(-c3ccco3)nc2c1)N1CCCCCC1,17,-134,x,3,-3
C/[N+]([O-])=C/c1ccnc2c1ccc1cccnc12,x,x,x,148*,x
O=C(Oc1ccc(Cl)c2cccnc12)c1ccco1,16,-3,-7,52*,2
